A short description of assay [1]: P-glycoprotein substrates identified in KB-3-1 adenocarcinoma cell line, qHTS therapeutic library screen (AID 1346986). Also: nearly all actives have a fitted effect of over 60% in size. The method in brief: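 Counter-screen: cherry-picked hits retested in the KB pair and in HEK-293 pcDNA/MDR-19 cells ± tariquidar. Primary screen used 72 h CellTiter-Glo viability in KB-3-1 and KB-8-5-11.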
The target in assay [2] is T1, Hexokinase-4 (Homo sapiens) + Glucokinase regulatory protein (Homo sapiens) (UniProt P35557+Q14397). The experiment in a line: qHTS assay for inhibitors of recombinant human GCK-GKRP interaction: ADP-Glo assay (AID 743206). The method in brief: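 GST-GCK and FLAG-GKRP (15 nM each in the dispensed mix, with 2 uM S6P) react with 0.4 mM ATP and 5 mM glucose (final) in Hepes pH 7.6 for 60 min at room temperature. ADP is measured by ADP-Glo luminescence.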
T1 sequence (P35557 whole entry, looked up): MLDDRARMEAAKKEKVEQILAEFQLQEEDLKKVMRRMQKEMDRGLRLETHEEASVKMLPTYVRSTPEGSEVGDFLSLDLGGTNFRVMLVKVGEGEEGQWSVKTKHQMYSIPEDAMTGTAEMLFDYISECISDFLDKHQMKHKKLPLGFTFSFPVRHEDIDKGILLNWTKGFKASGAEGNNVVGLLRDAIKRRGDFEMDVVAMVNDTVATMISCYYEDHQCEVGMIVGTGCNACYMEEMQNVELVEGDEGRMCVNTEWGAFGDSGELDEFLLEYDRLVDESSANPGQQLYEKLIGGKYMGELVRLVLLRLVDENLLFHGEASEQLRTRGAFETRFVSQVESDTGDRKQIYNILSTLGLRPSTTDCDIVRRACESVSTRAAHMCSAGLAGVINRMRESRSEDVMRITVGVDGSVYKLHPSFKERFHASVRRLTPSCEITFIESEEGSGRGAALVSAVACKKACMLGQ
T1 sequence (Q14397 whole entry, looked up): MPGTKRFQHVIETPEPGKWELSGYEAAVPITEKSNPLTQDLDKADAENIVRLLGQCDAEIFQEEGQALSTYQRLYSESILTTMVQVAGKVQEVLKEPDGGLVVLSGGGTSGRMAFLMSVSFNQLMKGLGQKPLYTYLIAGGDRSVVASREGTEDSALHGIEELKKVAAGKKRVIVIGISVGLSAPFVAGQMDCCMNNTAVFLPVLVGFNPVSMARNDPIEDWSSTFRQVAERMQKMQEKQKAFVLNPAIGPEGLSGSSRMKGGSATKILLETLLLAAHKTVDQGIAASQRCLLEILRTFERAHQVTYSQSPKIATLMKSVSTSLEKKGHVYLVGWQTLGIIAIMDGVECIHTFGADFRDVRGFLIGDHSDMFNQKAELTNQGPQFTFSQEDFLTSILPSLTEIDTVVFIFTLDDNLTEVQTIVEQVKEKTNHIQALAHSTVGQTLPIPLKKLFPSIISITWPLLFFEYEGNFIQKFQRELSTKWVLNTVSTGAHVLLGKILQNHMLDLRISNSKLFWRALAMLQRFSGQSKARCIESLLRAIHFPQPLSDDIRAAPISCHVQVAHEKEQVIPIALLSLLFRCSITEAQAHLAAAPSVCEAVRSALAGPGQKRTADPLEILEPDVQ
(In general: In qHTS, concentration-response curves come from the screen itself.)

Assay [3] addresses T1, Hexokinase-4 (Homo sapiens) + Glucokinase regulatory protein (Homo sapiens). The experiment in a line: qHTS assay for inhibitors of recombinant human GCK-GKRP interaction: HTRF assay (AID 743207). The method in brief: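 Steps: dispense GCK–GKRP complex (5 nM each, GST- and FLAG-tagged) with 2 uM S6P; pin in compounds; add XL665/Eu-cryptate-labelled antibodies; incubate 60 min at room temperature; read time-resolved FRET at 665 and 615 nm.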

Assay [4] is described as follows: qHTS assay for cell viability of HEK293 cells (AID 743288). Also: nearly all actives have a fitted effect of over 50% in size. The settings on record: ATP luminescence (CellTiter-Glo), 18 h, stronger effect = lower value. The method in brief:
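The Tox21 protocol used parental HEK293 cells treated for 18 h at 37 C with compounds delivered by pintool; ATP-coupled luminescence after 30 min at room temperature gave viability.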

Assay [5] is described as follows: qHTS assay for cell viability of the p53RE-bla HCT-116 cell line (AID 743292). Also: nearly all actives have a fitted effect of over 55% in size. The method in brief: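 Readout: CellTiter-Glo luminescence after 30 min RT. Treatment: compounds in DMSO, 16 h, 37 C. Cells: CellSensor p53RE-bla HCT-116, 4,000/well, preincubated 5 h.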

Values without a mark were called inactive. Results filed as inconclusive are left out. Where a call stands in place of a potency, no number is given. Activity calls are given as the source filed them. Calls follow the shape of the dose curve; as a rule, active = well fitted curve in the direction sought with a large enough effect; inconclusive = small, poorly fitted or top-dose-only effect, or another doubt; inactive = no such curve, though single readings can be large; an effect the other way counts as inactive or inconclusive. Where a SMILES comes first, the peptide text is derived from it.

As for `O=C1N(CC2CCCCN2)CCN1c1ccccc1` (stereo unspecified), in assay [1], the Potency entry was “inactive”.

As for `CC(C)CC(=O)O[C@@H]1OC=C(CO[C@@H]2O[C@H](CO[C@@H]3O[C@H](CO)[C@@H](O)[C@H](O)[C@H]3O)[C@@H](O)[C@H](O)[C@H]2O)[C@H]2C[C@H](O)[C@@H](CO)[C@@H]12`, the Potency result in assay [1] was “inactive”.

As for `COC(=O)C1C(c2ccc(O)cc2)C(C(=O)OC)C1c1ccc(O)cc1` (stereo unspecified), the Potency result in assay [1] is “inactive”.

As to `COc1ccc(/C=C/C(=O)O[C@H]2[C@@H]3C=CO[C@@H](O[C@@H]4O[C@H](CO)[C@@H](O)[C@H](O)[C@H]4O)[C@@H]3[C@@]3(CO)O[C@@H]23)cc1O`, the Potency entry in assay [1] was “inactive”.

On to `CC1=C2C(=O)O[C@@H](c3ccoc3)[C@]2(C)CCC1`, for which the Potency result in assay [1] is “inactive”.

Turning to `CC(=O)O[C@@H]1[C@H](O[C@@H]2O[C@H](CO)[C@@H](O)[C@H](O)[C@H]2O)[C@@H](O[C@@H]2O[C@@H](C)[C@H](O)[C@@H](O[C@@H]3O[C@H](CO)[C@@H](O)[C@H](O)[C@H]3O)[C@H]2O)[C@H](OC(=O)C23CCC4(C)C(=CCC5C6(C)CC(O)C(O[C@@H]7O[C@H](C(=O)O)[C@@H](O)[C@H](O)[C@H]7O)C(C)(C(=O)O)C6CCC54C)C2CC(C)(C)CC3O)O[C@@H]1C` (stereo partly specified), the outcome in assay [1] is “inactive [at 9.29 µM]”.

Consider `CO[C@@H]1COCC[C@@H]1N[C@@H]1CC[C@@](C(=O)N2CCc3ncc(C(F)(F)F)cc3C2)(C(C)C)C1`, for which, in assay [1], the Potency result was “inactive”.

On to `COc1cc(C2c3cc(O)c(OC)cc3CC(CO)C2CO)ccc1O` (stereo unspecified), for which, in assay [1], the Potency result is “inactive”.

Consider `CC(=O)O[C@@H]1[C@H](O[C@@H]2OC[C@](O)(CO)[C@H]2O)[C@@H](O[C@@H]2O[C@@H](C)[C@H](O)[C@@H](O)[C@H]2O)[C@H](OC(=O)[C@]23CCC(C)(C)C[C@H]2C2=CCC4[C@@]5(C)C[C@H](O)[C@H](O[C@@H]6O[C@H](C(=O)O)[C@@H](O)[C@H](O)[C@H]6O)[C@@](C)(C(=O)O)C5CC[C@@]4(C)[C@]2(C)CC3)O[C@@H]1C` (stereo partly specified), for which the outcome in assay [1] was “inactive [at 9.29 µM]”.

Take `C/C=C(/C)C(=O)O[C@H]1C=C(C)C[C@H](OC(=O)c2ccc(O)cc2)C2[C@](O)(C(C)C)CC[C@@]21C` (stereo partly specified): in assay [1], the Potency result was “inactive”.

With `O=C(O[C@H]1[C@@H]2C[C@@H]3OC[C@@](O)([C@H]2[C@H](O[C@@H]2O[C@H](CO)[C@@H](O)[C@H](O)[C@H]2O)O3)[C@@H]1O)c1ccccc1`, in assay [1], the Potency entry is “inactive”.

On to `CC(/C=C/[C@]1(O)[C@@]2(C)CO[C@@]1(C)C[C@@H](O)C2)=C\C(=O)O[C@@H]1O[C@H](CO)[C@@H](O)[C@H](O)[C@H]1O`, for which, in assay [1], the Potency entry is “inactive”.

Turning to `C[C@@H]1O[C@@H](O[C@H]2[C@H](OC(C#N)c3ccc(O)cc3)O[C@H](CO)[C@@H](O)[C@@H]2O)[C@H](O)[C@H](O)[C@H]1O` (stereo partly specified), the Potency result in assay [1] was “inactive”.

`OC1COC(OCC2OC(OCCc3ccccc3)C(O)C(O)C2O)C(O)C1O` (stereo unspecified): the Potency result in assay [1] is “inactive”.

Turning to `CCCCN(CCCC)C(=O)CN1C[C@H](c2ccc3c(c2)OCO3)[C@@H](C(=O)O)[C@@H]1c1ccc(OC)cc1`, the Potency entry in assay [1] is “inactive”.

For the compound `CC(C)=CCCC1(C)Oc2cc3c(c4c2C2C(O4)C(C)(O)CCC21)CN(C(CCC(=O)O)C(=O)O)C3=O` (stereo unspecified), in assay [1], the Potency result is “inactive”.

As to `Cc1c(N2C(=O)c3ccc(C(=O)O)cc3C2=O)c(=O)n(-c2ccccc2)n1C`, in assay [1], the Potency entry is “inactive”.

In the case of `CC[C@H]1OC(=O)[C@H](C)[C@@H](O[C@H]2C[C@@](C)(OC)[C@@H](O)[C@H](C)O2)[C@H](C)[C@@H](O[C@@H]2O[C@H](C)C[C@H](N(C)C)[C@H]2O)[C@@](C)(O)C[C@@H](C)[C@@H]2N[C@@H](COCCOC)OC([C@H]2C)[C@]1(C)O`, the Potency entry in assay [1] was “inactive”.

As for `CC(c1c[nH]c2ccccc12)C(O)C(=O)O` (stereo unspecified), the Potency result in assay [1] was “inactive”.

`C[C@@H]1C[C@H](O)/C=C/[C@H](O)[C@@H](O)CC(=O)O1`: the Potency entry in assay [1] was “inactive”.

For the compound `C[C@@H]1CC[C@]2(C(=O)O)CC[C@]3(C)C(=CCC4[C@]5(C)C(CC[C@]43C)C(C)(C)[C@@H](O)[C@H](O)[C@@H]5O)C2[C@]1(C)O` (stereo partly specified), the Potency result in assay [1] was “inactive”.

Regarding `CC1NC(=O)CNC(=O)C(C(C)C)NC(=O)C2CCCN2C(=O)C(C(C)C)NC(=O)C(Cc2c[nH]c3ccccc23)NC1=O` (stereo unspecified) (cyclo(GAWVPV); configuration not given here), the Potency result in assay [1] is “inactive”.

As to `C/C(=C\CCC(C(=O)O)C1CCC2(C)C3=C(CCC12C)C1(C)CCC(=O)C(C)(C)C1CC3)C(=O)O` (stereo unspecified), the Potency result in assay [1] is “inactive”.

Consider `Cn1c(=O)c2nc(/C=C/c3cccc(Cl)c3)n(C)c2n(C)c1=O`, for which the Potency entry in assay [1] was “inactive”.

Consider `c1ccc(Nc2nc3c(s2)CCCc2[nH]ncc2-3)nc1`, for which the Potency entry in assay [1] is “inactive”.

With `O=C(OCc1cccc(O)c1O[C@@H]1O[C@H](CO)[C@@H](O)[C@H](O)[C@H]1O)C1(O)C(=O)C2C=CC1C1C=CC(=O)C(O)(C(=O)OCc3cccc(O)c3O[C@@H]3O[C@H](CO)[C@@H](O)[C@H](O)[C@H]3O)C21` (stereo partly specified), the outcome in assay [1] is “inactive [at 9.29 µM]”.

Regarding `CC(=O)[C@@H]1CC[C@]2(C(=O)O)CC[C@]3(C)C(CCC4[C@@]5(C)CC[C@H](O)C(C)(C)C5CC[C@]43C)C12` (stereo partly specified), the Potency result in assay [1] was “inactive”.

For `Nc1nonc1C(=Nc1ccc(F)c(Cl)c1)NO`, the Potency result in assay [1] is “inactive”.

As to `CC(C)[C@@H](C)/C=C/[C@@H](C)[C@H]1CC[C@H]2C3=CC=C4C[C@@H](O)CC[C@]4(C)[C@H]3CC[C@]12C`, the Potency result in assay [1] is “inactive”.

As for `CC1(C)CCC2(C(=O)OC3OC(COC4OC(CO)C(O)C(O)C4O)C(O)C(O)C3O)CCC3(C)C(=CCC4C5(C)CCC(O)C(C)(C(=O)O)C5CCC43C)C2C1O` (stereo unspecified), the outcome in assay [1] is “inactive [at 9.29 µM]”.

For `COc1cccc(-n2nc(C(=O)O)cc2-c2ccc(C3CCCCC3)c(Cl)c2)c1`, the Potency entry in assay [1] was “inactive”.

On to `CCCC(N[C@@H](C)C(=O)N1[C@H](C(=O)O)C[C@@H]2CCCC[C@@H]21)C(=O)OCC` (stereo partly specified), for which the Potency result in assay [1] was “inactive”.

As for `C=C1C(=O)OC2CC(C)=C(C(C)CCCO[C@@H]3O[C@H](CO)[C@@H](O)[C@H](O)[C@H]3O)C(O)C12` (stereo partly specified), the Potency entry in assay [1] is “inactive”.

`COC(=O)CC1(O)C(=O)Nc2ccccc21` (stereo unspecified): the Potency entry in assay [1] was “inactive”.

For the compound `CCCn1cnc2c(NCc3ccccc3)nc(N[C@H](CC)CO)nc21`, the Potency entry in assay [1] is “inactive”.

On to `O=C(O)CCc1cccc(O[C@@H]2O[C@H](CO)[C@@H](O)[C@H](O)[C@H]2O)c1O`, for which the Potency entry in assay [1] was “inactive”.

For `O=C(O)[C@H]1CCCC[C@H]1C(=O)N1CCc2ccccc2[C@H]1CN1C(=O)c2ccccc2C1=O`, the Potency entry in assay [1] was “inactive”.

Take `CN1Cc2c(N)cccc2C(c2ccccc2)C1` (stereo unspecified): the outcome in assay [2] and in assay [3] was inactive.

On to `CC1=C2[C@@H]([C@H](C)CC[C@H]2/C=C(\C)C(=O)O)[C@H](O)C1`, for which the max response in assay [4] is -12%. The result in assay [5] was inactive.

(Values after PubChem BioAssay (NCATS).)
